# From PubChem BioAssay AID488940 (National Center for Advancing Translational Sciences (NCATS), 2010)
# Activity calls are given as the source filed them. The call rests on the fitted dose curve.
# Molecular target: DNA repair nuclease/redox regulator APEX1 (Homo sapiens) (UniProt P27695)
# Assay: Radiotracer Incision Assay (RIA) for Inhibitors of Human Apurinic/apyrimidinic Endonuclease 1 (APE1)
# Details: Recombinant APE1, radiolabeled AP-DNA incision, gel
# Excerpt: The apurinic/apyrimidinic endonuclease APE1 is the primary mammalian enzyme responsible for the removal of abasic (or AP) sites in DNA and functions centrally in the base excision DNA repair (BER) pathway. […] Thus, targeting APE1 could improve the efficacy of current treatment paradigms by promoting selective sensitization or protection of diseased and normal cells, respectively. This secondary Radiotracer Incision Assay was implemented to validated hits from the primary screen (AID 2517).
# Recombinant wild type APE1 protein was purified as previously described (Erzberger et al., NAR, 1998). Fifty pg of APE1 (~140 pM) was incubated without (positive control containing 1% DMSO) or with 100 microM of the indicated inhibitor at room temperature in RIA buffer (50 mM Tris pH 7.5, 25 mM NaCl, 1mM MgCl2, 1 mM DTT, 0.01% Tween -20) for 15 min. One-half pmol of 32P 5'-radiolabeled AP-DNA substrate (18 mer) was added to a 10 microL final volume (see Wilson et al., JBC, 1995), and the reactions were incubated at 37 °C for 5 min and stopped by adding stop buffer (0.05% Bromophenol blue/ Xylene cyanol dissolved in 95% formamide, 20 mM EDTA) and heating at 950C for 10 min. Intact substrate was separated from incised product on a 15% polyacrylamide denaturing gel in tris boric acid EDTA buffer. Following electrophoresis, the gel was subjected to standard phosphoimager analysis using the ImageQuant 5.2 software, and the percent incision activity (amount of substrate converted to product) was calculated.
# DNA repair nuclease/redox regulator APEX1 (Homo sapiens), sequence (P27695 whole entry, looked up): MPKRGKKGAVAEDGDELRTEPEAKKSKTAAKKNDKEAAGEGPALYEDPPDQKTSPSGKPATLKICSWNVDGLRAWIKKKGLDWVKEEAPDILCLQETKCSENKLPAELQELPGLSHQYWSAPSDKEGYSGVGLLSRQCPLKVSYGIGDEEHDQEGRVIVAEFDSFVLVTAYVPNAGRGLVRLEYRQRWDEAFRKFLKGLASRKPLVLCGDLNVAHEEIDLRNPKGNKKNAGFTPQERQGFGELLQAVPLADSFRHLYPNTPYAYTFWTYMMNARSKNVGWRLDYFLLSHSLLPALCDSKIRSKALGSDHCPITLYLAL
row,Structure (SMILES),Potency
1,CC(=O)Nc1sc2c(c1-c1nc3ccccc3s1)CN(C(C)C)C2,4 µM (active)
2,CC(=O)Nc1sc2c(c1-c1nc3ccccc3o1)CCN(C(C)C)C2,13 µM (active)
3,CC(=O)Nc1sc2c(c1-c1nc(-c3ccccc3)cs1)CCN(C(C)C)C2,3 µM (active)
4,CC(=O)Nc1sc2c(c1-c1nc3ccccc3s1)CCCN(C(C)C)C2,14 µM (active)
5,CC(=O)Nc1sc2c(c1-c1nc3ccccc3s1)CCN(C(C)=O)C2,5 µM (active)
6,CC(=O)Nc1sc2c(c1-c1nc3ccccc3s1)CCN(C(C)C)C2,19 µM (active)
7,CC(=O)Nc1sc2c(c1-c1nc3ccccc3s1)CCN(C)C2,5 µM (active)
8,CC(=O)Nc1sc2c(c1-c1nc3ccccc3s1)CCN(C(C)C)CC2,13 µM (active)
9,O=C(Nc1sc2c(c1-c1nc3ccccc3s1)CCNC2)C(F)F,4 µM (active)
10,CC(=O)Nc1sc2c(c1-c1nc3ccccc3s1)CCNC2,5 µM (active)
11,CC(=O)Nc1sc2c(c1-c1nc3ccccc3s1)CCCNC2,7 µM (active)
12,CC(=O)Nc1sc2c(c1-c1nc3ccccc3s1)CCS(=O)(=O)C2,77 µM (active)
